High-throughput results: PubChem BioAssay, National Center for Advancing Translational Sciences (NCATS)
S2 tox = reduces viability in counter-screen for ATXN expression inhibitors. Potency, µM (highest dose often 56.7 µM), usual class: cytotoxic. S2 cells (HEK-293 line with an ATXN2-luciferase reporter) viability, CellTiter-Fluor protease fluorescence, 24 h. 400,000 compounds, 0.49% hits. AID 651635; also: nearly all actives have a fitted effect of over 40% in size
TDP1 cell CPT = DT40-hTDP1 cell growth loss with CPT; chicken DT40 Tdp1-/-;hTDP1 cells + 20 nM CPT, ATP luminescence, 48 h; Potency, µM (top dose mostly 46.2 µM), actives largely listed as inhibitors; 420,000 compounds, 12% hits; AID 686979; also: nearly all actives have a fitted effect of over 55% in size
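Cell growth measured by CellTiter-Glo luminescence after a minimum 48 h, 37 C compound exposure with 20 nM CPT in Tdp1-knockout DT40 cells stably expressing hTDP1, seeded 400/well; qHTS titration format.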
HepG2 tox = kills HepG2 cells in TGF-b inhibitor counter-screen. Potency, µM (top dose mostly 46.1 µM), usual class: cytotoxic. 410,000 compounds, 0.76% hits. HepG2 CAGA-GFP viability, ATP luminescence, 18 h
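HepG2 CAGA-GFP cells (1000/well, DMEM with 1% FBS) received compound, then TGF-beta at 500 pg/mL final, and were incubated 18 hours at 37 degrees C. Viability was read by CellTiter-Glo luminescence. Media-only wells were set as complete cell-killing and DMSO as no toxicity.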
ATXN2 expr inh = inhibitors of ATXN2 expression | HEK-293 ATXN2-luciferase reporter, luminescence, 24 h | Potency, µM (highest dose often 57 µM), most hits filed as inhibitors | 360,000 compounds, 0.72% hits | AID 1745845; also: nearly all actives have a fitted effect of over 55% in size
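qHTS (up to 57 uM final) was run with 24 h compound exposure of reporter cells at 37 °C. Each well was multiplexed: SteadyGlo luminescence measured ATXN2-luciferase expression after a fluorogenic Gly-Phe-AFC viability readout (25 uM final).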
TGFb inhibitor = inhibitors of TGF-b signaling. HepG2 CAGA-GFP TGF-b/SMAD3 reporter, GFP fluorescence, 18 h; TGF-beta stimulated, 500 pg/mL final. Potency, µM (highest dose often 46.1 µM), usual class: inhibitors. 410,000 compounds, 1.2% hits. AID 588855; also: nearly all actives have a fitted effect of over 65% in size
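First, reporter cells (HEPG2 CAGA-GFP) rested 2 h at 37 degrees C. Next, compounds were pinned in and TGF-beta added to 500 pg/mL final. After 18 h, GFP was imaged per cell and summed per well.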
TDP1 cell noCPT = qHTS for Inhibitors of human tyrosyl-DNA phosphodiesterase 1 (TDP1): qHTS in cells in absence of CPT; AID 686978, 2013; DT40 Tdp1-/- hTDP1 cells, no CPT, ATP luminescence, 48 h; 420,000 compounds, 15% hits; Potency, µM (doses to about 46.2 µM), actives largely listed as inhibitors; also: nearly all actives have a fitted effect of over 55% in size
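Growth kinetics read by CellTiter-Glo luminescence after ≥48 hr at 37 °C. Cells: DT40 Tdp1-/- stably carrying human TDP1, 400 per well, compound exposure in the absence of CPT (DMSO vehicle).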
A number is an active result; 0 = inactive; ? = inconclusive; - = no result given. Only some compounds are listed: those with a hit (about 17% of all), similar ones and a draw of the others. Calls follow the shape of the dose curve; as a rule, active = well fitted curve in the direction sought with a large enough effect; inconclusive = small, poorly fitted or top-dose-only effect, or another doubt; inactive = no such curve, though single readings can be large; an effect the other way counts as inactive or inconclusive.

SMILES	S2 tox	TDP1 cell CPT	HepG2 tox	ATXN2 expr inh	TGFb inhibitor	TDP1 cell noCPT
Cc1ccc(NC(=O)C(=O)NCCc2c[nH]c3ccccc23)cc1C	0	0	0	0	0	0
CCn1c(CN2CCC(C)CC2)nc2cc(NC(=O)c3cccc([N+](=O)[O-])c3)ccc21	0	14.6µM	0	0	0	23.1µM
Cc1cc(NC(=O)c2cc3cccc([N+](=O)[O-])c3[nH]2)ccc1F	0	?	0	0	?	20.6µM
CCOC(=O)CC(S(=O)(=O)c1ccccc1)S(=O)(=O)c1ccccc1	?	0.58µM	0	-	?	0.65µM
Cn1c(=NC(=O)CS(=O)(=O)c2ccccc2)sc2cc(F)ccc21	0	?	0	-	0	?
COc1cc(OC)cc(C(=O)NNC(=O)CN2C(=O)NC(C)(c3ccc(C)cc3)C2=O)c1 (stereo unspecified)	0	0	0	0	0	0
CCn1cc2nc(SCC(=O)Nc3ccc(OC)cc3OC)n(Cc3ccc(OC)cc3)c(=O)c2n1	?	4.1µM	0	0	0	2.6µM
COc1ccc(S(=O)(=O)N2CCOCC2)cc1NC(=O)c1cc2ccccc2o1	0	?	0	0	0	13µM
CC1(C(=O)Nc2ccc3c(c2)OCCO3)CN(S(C)(=O)=O)CC(=O)N1CCc1ccc(O)cc1 (stereo unspecified)	-	0	-	-	-	0
CC(=O)c1cn(CCOc2cc(C)ccc2C)c2ccccc12	0	3.7µM	0	0	0	4.1µM
CCn1cc2nc(SCC(=O)Nc3ccccc3C(F)(F)F)n(Cc3ccc(C)cc3)c(=O)c2n1	0	16µM	0	0	0	18µM
Cc1cc(N2CCC(C(=O)N3CCN(c4cccc(C)c4C)CC3)CC2)n2ncnc2n1	0	?	0	0	0	21µM
CC(C)c1ccc(OCC(=O)NNC(=O)c2cnccn2)cc1	0	?	0	?	0	?
CCC1CN(C(=O)N2CCC(C(=O)NCCc3ccc(Cl)cc3)CC2)c2ccccc2O1 (stereo unspecified)	-	16µM	0	-	?	15µM
COc1ccccc1-c1oc2ccccc2c1-c1ccc2c(c1)OCO2	0	?	0	0	0	?
COc1ccc(C2=NN(C(=O)CSc3nc4ccccc4s3)C(c3ccc(OC)cc3)C2)cc1 (stereo unspecified)	0	13µM	0	0	0	12µM
COc1ccc(-n2c(CNc3ccc(C)cc3)nnc2SCC(=O)Nc2nc(-c3ccccc3)cs2)cc1	22µM	5.6µM	0	18µM	0	10µM
CCOC(=O)COc1ccc(Br)cc1/C=C1\SC(N)=NC1=O	0	0	0	-	?	?
CC1COC2(CCN(c3nc(=O)c4cc(C(F)(F)F)cc([N+](=O)[O-])c4s3)CC2)O1 (stereo unspecified)	-	-	-	0	-	-
COc1ccc(OCc2cc(C(=O)NC(C)c3nc(C)cs3)no2)c(Cl)c1 (stereo unspecified)	0	?	0	-	0	?
CC(C)NC(=O)NC(=O)COC(=O)Cc1c(F)cccc1Cl	0	0	0	0	0	0
O=C(c1cc(-c2ccncc2)nc2ccc(Cl)cc12)N1CCN(Cc2ccc3c(c2)OCO3)CC1	0	16.4µM	0	0	0	23.1µM
COc1cc(OC)cc(-c2c(-c3cccs3)c3cc(-c4cccc5[nH]ccc45)ccc3n2C)c1	0	?	0	0	0	?
CCOC(=O)CNC(=O)N1CCc2ccc(NC(=O)c3ccccc3Cl)cc2C1	0	18.4µM	0	0	0	8.2µM
CCc1c(C)nc(N2CCN(c3ccc(Cl)cc3)CC2)[nH]c1=O	0	?	0	0	0	?
CCCNc1nc(Cl)nc(NCc2cccnc2)n1	0	0	0	0	0	?
COc1cc(C(CC(=O)N2CCOCC2)c2c(OC)cc(OC)c3c(-c4ccccc4)cc(=O)oc23)cc(OC)c1OC (stereo unspecified)	-	-	0	-	?	-
Cc1ccc(CNC(=O)c2c(-c3ccc(Br)cc3)noc2C)o1	0	?	0	0	?	?
